Screening results as filed in PubChem.
A selection: hits, their analogues and other compounds. The true share with any hit is near 3.5%.
GPR151 ag: activates the human receptor GPR151 | AID 1508602 | Q8TDV0 | PathHunter beta-arrestin GPR151 cells, luminescence | hit rate 1% among 650,000 | activation, % at 11.2 µM; in the data active means activation above about 4.9%;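 further: 0% = median of compound wells and 100% = cells with positive control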
FBW7 act: human FBW7 E3 ligase activation, primary screen; Q969H0; AlphaScreen FBW7–phospho-cyclin E peptide binding, activator screen; normalized activity (activation), % at 26.1 µM; hit rate 0.13% among 650,000; in the data active means normalized activity above about 1.9%;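 further: purified mutant Fbw7 with reduced substrate affinity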
TEAD-YAP inh: TEAD-YAP interaction inhibition; HEK-TIYL cells, TEAD-Gal4/YAP UAS-luciferase luminescence; inhibition, % at 9.12 µM; hit rate 1.4% among 640,000; in the data active means inhibition above about 32%;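 further: 0% = median of test compound wells and 100% = reference inhibitor wells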
MITF primary: human MITF inhibition, primary screen. AlphaScreen MITF homodimerization, bead proximity signal. O75030. inhibition, % at 2.6 µM. hit rate 0.91% among 650,000; in the data active means inhibition above about 50%;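 further: 0% = vehicle wells with protein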
GPR151 conf act: confirmation of human GPR151 activators; activation, % at 11.2 µM; 6,700 tested, under 10 active; GPR151 PathHunter beta-arrestin cells, luminescence, 90 min; % of EA-reagent control over plate median; shares compounds with GPR151 ag;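 active means mean percent activation across replicates above the confirmation screen cutoff of 4.91%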
GPR119 ag: GPR119 activation, counter-screen for GPR151 activators | shares compounds with GPR151 ag | GPR119 PathHunter beta-arrestin cells, luminescence, 90 min; 0 = compound-well median, 100 = enzyme-acceptor control | activation, % at 11.2 µM | hit rate 0.3% among 6,700;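 active means mean percent activation in the counterscreen above 29.09%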;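 further: counterscreen on off-target GPR119 to flag nonselective hits from the GPR151 activator screen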
Target sequence (Q8TDV5 whole entry, looked up): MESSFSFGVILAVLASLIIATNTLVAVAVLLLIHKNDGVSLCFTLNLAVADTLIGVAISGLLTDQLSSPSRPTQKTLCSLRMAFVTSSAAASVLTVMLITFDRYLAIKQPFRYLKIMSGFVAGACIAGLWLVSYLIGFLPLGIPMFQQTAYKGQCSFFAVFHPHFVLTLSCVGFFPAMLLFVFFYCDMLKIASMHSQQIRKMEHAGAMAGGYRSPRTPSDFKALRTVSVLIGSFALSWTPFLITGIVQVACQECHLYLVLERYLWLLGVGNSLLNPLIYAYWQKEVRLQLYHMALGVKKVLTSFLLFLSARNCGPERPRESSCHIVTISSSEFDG
An asterisk follows results filed as active; x = no result shown; ! = not confirmed by another sample.

SMILES | GPR151 ag | FBW7 act | TEAD-YAP inh | MITF primary | GPR151 conf act | GPR119 ag
Nc1ccccc1-c1nc2ccccc2[nH]c1=O | 5.9* | 0 | -55 | 4 | -2 | -16
O=C(CS(=O)(=O)c1ccccc1)Nc1nc(-c2ccc(F)cc2)cs1 | 9.7* | 0 | -18 | 2 | 0 | 6
O=C(CSc1nnc(-c2ccccc2)n1-c1ccccc1)Nc1ccc2nc(SCc3ccc([N+](=O)[O-])cc3)sc2c1 | 0 | 0 | -1 | 3 | x | x
O=C(COc1ccc(F)cc1F)Nc1ccc(F)cc1 | -2 | 0 | -43 | 9 | x | x
COc1ccc2c(c1)c1nc3ccccc3nc1n2C | -1 | 1 | -22 | -14 | x | x
Cc1cnc(Nc2nc3ccccc3n2C)nc1Nc1ccc(N2CCOCC2)cc1 | -1 | 0 | -28 | 18 | x | x
COc1ccc(C(=O)NC2C3CC4CC(C3)CC2C4)cc1Cl (stereo unspecified) | 0 | 0 | 2 | 10 | x | x
Cc1ccc(C)c(CSc2nc3nc(C)c(Cc4c(F)cccc4Cl)c(C)n3n2)c1 | 6.3* | 0 | 3 | 2 | 0 | 11
COC(=O)C(NC(=O)c1cccs1)C12CC3CC(CC(C3)C1)C2 (stereo unspecified) | 5.1* | 0 | -4 | 3 | 0 | -7
O=C(NC1CC1)c1ccc(-c2nc(NCc3nc4ccccc4[nH]3)c3ncn(-c4ccccc4)c3n2)cc1 | 5.0* | 1 | 73* | -1 | 0 | 4
Cc1ccccc1NS(=O)(=O)CC12CCC(CC1=O)C2(C)C (stereo unspecified) | 0 | 0 | -4 | -4 | x | x
CCOc1cc(C2Nc3ccccc3NC3=C2C(=O)CC(c2ccc(OC)cc2)C3)cc(Cl)c1O (stereo unspecified) | 4.9* | 0 | -15 | 1 | 1 | 14
CCCCCCCCCCCCCCCCCCOC[C@H](COP(=O)(O)OCC[N+](C)(C)C)OC(C)=O | 5.2* | x | x | -13 | 0 | -7
CCCCN(C(C)=O)c1ccc(C(O)(C(=O)OC)C(F)(F)F)cc1 (stereo unspecified) | 0 | 0 | 7 | -5 | x | x
Cc1cc(NC(=O)C(C)n2cc([N+](=O)[O-])cn2)ccc1Br (stereo unspecified) | 5.2* | 0 | -3 | 10 | 1 | 9
O=C(NCc1ccc(F)cc1)C(=O)Nc1cccc(Cl)c1 | 5.1* | 0 | -6 | -3 | 3 | 0
O=C(Nc1cccc(Cl)c1)O/N=C\c1ccncc1 | 5.2* | 0 | -11 | -1 | -1 | 2
COc1ccccc1OCCCN1C(=O)C(=O)c2cc(Br)cc(C)c21 | 14* | 0 | 13 | -4 | 1 | 15
CN(C)CCCN1C(=O)C(=O)/C(=C(\O)c2ccccc2)C1c1cccs1 (stereo unspecified) | 0 | 0 | -3 | 10 | x | x
CCn1c(SCC(=O)c2ccc(F)cc2)nnc1-c1ccc2c(c1)OCO2 | -1 | 0 | -11 | -10 | x | x
CC(C)c1ccc(/C=N/Nc2nncc(=O)[nH]2)cc1 | 5.6* | -1 | -44 | 17 | 0 | -12
CCOC(=O)C(C)NC(=O)CCc1nnc2ccc(N3CCC(C)CC3)nn12 (stereo unspecified) | 5.4* | 0 | 3 | 4 | 0 | -3
COc1ccc(-c2cc(C(F)(F)F)n3nc(C(=O)NCc4cccnc4)c(Cl)c3n2)cc1 | 0 | 0 | -2 | 13 | x | x
CN=c1nc(-c2ccccc2)n(-c2ccccc2)s1 | 0 | 0 | -7 | 2 | x | x
CC12CN3CC(C)(CN(C1)C3c1ccc(F)cc1)C2=O (stereo unspecified) | 0 | 0 | 0 | -13 | x | x
SMILES | GPR151 ag | FBW7 act | TEAD-YAP inh | MITF primary | GPR151 conf act | GPR119 ag
Cc1ccccc1NC(=O)Nc1ccccc1C(=O)Nc1ccccc1 | 1 | 0 | -3 | 6 | x | x
CC1=CC(C)(C)Nc2cc(CN(C)C)c(O)cc21 | -1 | -1 | 10 | 30 | x | x
CCOC(=O)c1c(-c2ccccc2)oc2ccc(N(C(C)=O)S(=O)(=O)c3cccc([N+](=O)[O-])c3)cc12 | 0 | 0 | 6 | 10 | x | x
Cc1cc(Nc2ccc(N3CCOCC3)cc2)nc(Nc2ccncc2)n1 | -1 | 0 | -2 | 14 | x | x
O=C(CN1C(=O)CCC1=O)Nc1ccc(Cl)c(C(F)(F)F)c1 | 6.6* | 0 | -5 | 1 | 0 | 6
Cc1cc(F)ccc1S(=O)(=O)Nc1cc2c(C(=O)O)c(C)oc2c2ccccc12 | 6.4* | 0 | 3 | 1 | 0 | -1
CCOc1ccc(NC(=O)CC2SC(=O)NC2=O)cc1 (stereo unspecified) | 0 | 0 | 6 | -4 | x | x
COc1ccc(/C=C2/N=C(c3ccccc3)NC2=O)cc1 | 5.2* | 0 | -15 | -3 | -1 | -9
CC(C)(CN1CCN(c2ccccc2)CC1)NS(=O)(=O)c1ccccc1 | 5.5* | 0 | -7 | 5 | 0 | -4
CCCCCCn1c(N/N=C/c2ccc([N+](=O)[O-])cc2)nc2c1c(=O)[nH]c(=O)n2C | 5.9* | 0 | 11 | -1 | 0 | 3
O=C(CCS(=O)(=O)c1cc2c(cc1Cl)NC(=O)CO2)Nc1ccc(F)cc1F | 5.5* | 0 | -3 | 7 | -1 | -14
NNC(=O)CCN1CCN(Cc2ccc3c(c2)OCO3)CC1 | 8.5* | 0 | -4 | -8 | 1 | -8
CCOc1ccc(C(=O)Nc2cc(Cl)ccc2C)cc1Br | 1 | 2 | -29 | 12 | x | x
COc1cccc(CNC(=O)c2cc3ccc(-c4cn[nH]c4)cc3n2CCCO)c1 | 5.5* | 0 | -7 | 5 | 0 | 8
O=c1nc2s/c(=C\c3ccc(-c4ccccc4F)o3)c(=O)n2c2sc3c(c12)CCCC3 | -1 | 1 | 2 | 17 | x | x
Cc1nn(C)c(C)c1-c1ncnn1-c1sc2c(c1C#N)CCCCC2 | -2 | 1 | -5 | 13 | x | x
COc1cccc(CNC(=O)c2cc3ccc(-c4ccncc4)cc3[nH]2)c1 | -2 | 0 | -3 | 12 | x | x
C[N+](C)(CCCC(=O)c1ccc(C(=O)CCC[N+](C)(C)Cc2ccccc2Cl)cc1)Cc1ccccc1Cl | 5.8* | 0 | 3 | -13 | 1 | 17
O=C(CSc1nc2ccccc2c(=O)[nH]1)N1CCc2ccccc2C1 | 0 | 0 | -2 | 15 | x | x
O=C(Nc1ccc2c(c1)OCCO2)c1cc2c(=O)oc3ccccc3c2s1 | 0 | 0 | 4 | 0 | x | x
O=C(Nc1ccc2c(c1)OCO2)c1csc(N2CCN(Cc3ccc4c(c3)OCO4)CC2)n1 | 6.4* | 0 | 4 | 0 | 1 | 6
O=C(Cn1c(CO)nc2ccccc21)NCC1CCCCC1 | -2 | 0 | 1 | -10 | x | x
COc1ccc(NS(=O)(=O)c2ccc(S(=O)(=O)N3CCOCC3)cc2)cc1 | 0 | 0 | -1 | 2 | x | x
CNc1ccc(/C=C/C(=O)c2ccc(S(=O)(=O)NCc3ccco3)cc2)cc1[N+](=O)[O-] | 5.6* | 0 | -5 | -6 | -1 | -2
O=C(NC1CC1)c1cnc(N2CCN(c3ccccn3)CC2)s1 | 5.0* | 0 | -17 | 10 | 1 | 3
COc1cccc(CNC(=O)c2cc3ccc(-c4ccncc4)cc3n2C)c1 | 7.8* | 0 | -7 | 16 | 1 | -1
Oc1ccc(Nc2ncnc3ccc(I)cc23)cc1 | 8.2* | 0 | 16 | 8 | 2 | 8
